The values below come from PubChem BioAssay (NCATS).

The conditions of test [1]: Ebola virus entry assay, green fluorescence channel.
The conditions of test [2]: Ebola virus entry assay, blue channel fluorescence.
For test [3] the following is noted: Ebola virus entry assay, ratio channel.
The conditions of test [4]: Ebola virus entry assay, reporter ratio channel; Channel type: primary.
The conditions of test [5]: Ebola virus entry assay, blue channel (ratio component).
Test [6] is described as follows: qHTS assay for measurement of the activity of small molecule inhibitors on Zika virus induced Caspase-3 activity in human iPSC derived neural progenitor cells (hNPCs) (AID 1224857; active = well fitted inhibition curve with a large enough effect; also: % of control where 0% means no effect; nearly all actives have a fitted effect of over 65% in size). To be noted: hNPCs ZIKV-induced caspase-3/7, Caspase-Glo luminescence, 6 h; series mostly up to 45.7 µM. An outline of the steps: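 Caspase-3/7 induction by a 6-hour ZIKV infection was quantified with a luminescent Caspase-Glo 3/7 reagent incubated 30 minutes at room temperature. Compounds were preincubated with hNPCs for 1 hour; inhibition was calculated against uninfected and infected control wells.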

Test [7] in a line: qHTS assay for measurement of the activity of small molecule inhibitors on Zika virus induced Caspase-3 activity in human astrocytoma cells (AID 1224859; active = well fitted inhibition curve with a large enough effect;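 also: plate controls were ZIKV-infected untreated cells for no effect and uninfected cells for full effect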). Conditions: SNB-19 ZIKV-induced caspase-3/7, luminescence, 6 h; series mostly up to 45.7 µM. In short, it runs like this: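 In SNB-19 cells plated at 250 cells/well and grown 16-20 h, compounds were applied 1 h before ZIKV (2 FFU/cell). Six hours later caspase-3/7 luminescence was recorded.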
In general terms: Quantitative high-throughput screening tests each substance at several concentrations.

The structures appear in SMILES notation. Values without a mark were called inactive. Inconclusive results are not listed. For some assays here: Measured potencies and affinities stand elsewhere. Activity calls are given as the source filed them. Unless noted, no rule for the calls is given here.
For efficacy in this document: 0% is about no effect.

Consider `c1cnc(N2CCN(Cc3ccc4c(c3)OCO4)CC2)nc1`, for which, in test [1], the efficacy is 47.2%. For the same compound, the outcome in test [2], in test [3], in test [4] and in test [5] was inactive.

For `Nc1ccc(C(=O)N2CC3CC(CN(Cc4ccccc4)C3)C2)cc1`, the efficacy in test [1] is 68.8%. In addition, the compound was called inactive in test [2], in test [3] and in test [5]. For the same compound, in test [4], the AC50 was 31.6 µM (active).

As to `CCN(CC)C(=O)Nc1ccc(OCC(O)CNC(C)(C)C)c(C(C)=O)c1` (stereo not drawn), the efficacy in test [1] is -36%. For the same compound, the compound was classed as inactive in test [2], in test [3], in test [4] and in test [5].

Consider `CC[C@H]1C[C@H]2[C@@H]3CCC4=CC(=O)CC[C@@H]4[C@H]3CC[C@]2(C)[C@H]1O`, for which the efficacy in test [1] is 63.1%. Moreover, the compound was called inactive in test [2], in test [5] and in test [7]. In addition, the AC50 in test [3] and in test [4] was 15.8 µM (active) in each case. For the same compound, in test [6], the Potency entry was “inactive”.

As for `Nc1cc(C(F)(F)F)ccc1S`, the efficacy in test [1] is -31.2%. Also, the compound was classed as inactive in test [2], in test [3], in test [4] and in test [5].

As for `CC1=C(C)C(=O)C(CCCCC#CCCCC#CCO)=C(C)C1=O`, the efficacy in test [1] was 49.4%. Besides, the result in test [2], in test [3], in test [4] and in test [5] was inactive.

On to `CN1C(=O)[C@@H](NC(=O)c2cc3ccccc3[nH]2)N=C(c2ccccc2)c2ccccc21`, for which, in test [1], the efficacy was -160%. For the same compound, the concentration at half-maximal activity (AC50) in test [2] was 39.8 µM (active). In addition, the result in test [3], in test [4] and in test [7] was inactive.

In the case of `CCOC(=O)C1(c2ccccc2)CCN(CCc2ccc(N)cc2)CC1`, the efficacy in test [1] is 105%. Also, the AC50 in test [2] is 28.2 µM (active); in test [3] it was 20 µM (active); in test [4] it was 20 µM (active). In addition, the Potency result in test [6] was “inactive”. In addition, the compound was classed as inactive in test [7].

`CC(Cc1ccccc1)NCCCCl` (stereo not drawn): in test [1], the efficacy is 66.3%. For the same compound, the AC50 in test [2] is 22.4 µM (active); in test [3], 35.5 µM (active); in test [4], 35.5 µM (active). Further, in test [6], the Potency result was “inactive”. For the same compound, the call in test [7] was inactive.

For `C#C[C@]1(O)CC[C@H]2[C@@H]3CCC4=CC(=O)CCC4=C3C=C[C@@]21CC`, in test [1], the efficacy was 138%. Also, the AC50 was 20 µM (active) in test [2], 15.8 µM (active) in test [3] and 15.8 µM (active) in test [4]. Further, in test [6], the Potency entry was “inactive”. Moreover, the outcome in test [7] was inactive.

In the case of `Cc1nnc2n1-c1sc(CCC(=O)N3CCOCC3)cc1C(c1ccccc1Cl)=NC2`, the efficacy in test [1] was 52.3%. The compound was called inactive in test [2], in test [3], in test [4] and in test [7]. Further, in test [6], the Potency result is “inactive”.

As to `C[C@H](CN1CCOCC1)C(C(=O)N1CCCC1)(c1ccccc1)c1ccccc1`, the efficacy in test [1] is 92.9%. Further, the AC50 in test [2] is 35.5 µM (active); in test [4], 44.7 µM (active). Moreover, the outcome in test [3] and in test [7] was inactive. Besides, the Potency entry in test [6] is “inactive”.

For the compound `Oc1ccc2[nH]cc(CCCCN3CC=C(c4ccccc4)CC3)c2c1`, in test [1], the efficacy was 50.4%. Further, the AC50 was 6.31 µM (active) in test [2], 8.91 µM (active) in test [3] and 8.91 µM (active) in test [4]. Moreover, the Potency result in test [6] was “inactive”. Further, the compound was called inactive in test [7].

Consider `C=CCN1CC[C@]23CCCC[C@H]2[C@H]1Cc1ccc(O)cc13`, for which the efficacy in test [1] was 55.2%. Further, the AC50 in test [2] and in test [4] was 39.8 µM (active) in each case. Further, the outcome in test [3] and in test [7] was inactive. In test [6], the Potency entry is “inactive”.

Consider `CCC(OC(C)=O)C(CC(C)NC)(c1ccccc1)c1ccccc1` (stereo not drawn), for which, in test [1], the efficacy is -236%. In addition, the AC50 in test [2] was 3.98 µM (active); in test [3] it was 2.51 µM (active); in test [4], 2.51 µM (active). The Potency entry in test [6] was “inactive”. In addition, the result in test [7] was inactive.

Regarding `C=CC[C@]1(O)CC[C@H]2[C@@H]3CCC4=CC(=O)CCC4=C3C=C[C@@]21C`, in test [1], the efficacy was 89.4%. Also, the AC50 is 28.2 µM (active) in test [2] and 35.5 µM (active) in test [4]. Moreover, the outcome in test [3] and in test [7] was inactive. Moreover, in test [6], the Potency result was “inactive”.

For `CC(C(O)c1ccccc1)N(C)C/C=C/c1ccccc1` (stereo not drawn), the efficacy in test [1] is 90.1%. In addition, the concentration at half-maximal activity (AC50) was 22.4 µM (active) in test [2] and 35.5 µM (active) in test [4]. The result in test [3] and in test [7] was inactive.

`CCC(=O)C(CCN(C)C)(c1ccccc1)c1ccccc1`: the efficacy in test [1] is 68.8%. The AC50 in test [2] is 28.2 µM (active); in test [3], 31.6 µM (active); in test [4] it was 31.6 µM (active). Also, in test [6], the Potency result is “inactive”. For the same compound, in test [7], the result was inactive.

For the compound `Cc1c(Cl)c(=O)oc2cc(OP(=O)(OCCCl)OCCCl)ccc12`, the efficacy in test [1] is 115%. For the same compound, the outcome in test [2], in test [3], in test [4] and in test [7] was inactive.

Regarding `O=C(CCCN1CCC(n2c(=O)[nH]c3ccccc32)CC1)c1ccc(F)cc1`, in test [1], the efficacy is 109%. For the same compound, the AC50 in test [2], in test [3] and in test [4] was 25.1 µM (active) throughout. In addition, in test [6], the Potency entry is “inactive”. The compound was called inactive in test [7].

By AC50 is commonly meant the concentration at which the activity in the assay is half-maximal.
